Screening results (PubChem BioAssay)
This excerpt belongs to a sample that is enriched for hits.
GALR2 antag: antagonists of human galanin receptor 2 (GALR2); O43603; GALR2-expressing cells, antagonist mode; inhibition, % at 4 µM; hit rate 0.39% among 140,000; in the data active = inhibition above about 27%;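 note: cells stimulated with galanin 1-16 at roughly its EC80; 0% = agonist challenge control and 100% = basal control without agonist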
Target sequence (O43603 whole entry, looked up): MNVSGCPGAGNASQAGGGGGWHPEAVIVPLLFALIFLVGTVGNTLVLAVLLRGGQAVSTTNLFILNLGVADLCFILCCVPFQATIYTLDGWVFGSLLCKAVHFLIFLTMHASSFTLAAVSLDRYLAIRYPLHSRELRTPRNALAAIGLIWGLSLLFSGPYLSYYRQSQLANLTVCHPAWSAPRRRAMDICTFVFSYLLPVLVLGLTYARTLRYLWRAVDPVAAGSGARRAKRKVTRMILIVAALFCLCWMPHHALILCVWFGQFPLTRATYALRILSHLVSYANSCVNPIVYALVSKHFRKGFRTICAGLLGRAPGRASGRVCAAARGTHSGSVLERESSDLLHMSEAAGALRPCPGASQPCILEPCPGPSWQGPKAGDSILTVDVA
PostGolgi ctrl: inhibits growth of the yeast control strain; inhibition, % at 10 µM; efflux-deficient yeast background strain, growth absorbance A615, 16 h; hit rate 5% among 98,000
S1P2 antag: blocks the human S1P2 receptor | O95136 | hit rate 0.21% among 97,000 | cell-based S1P2 antagonist assay, inhibition at 5 uM | AID 736 | inhibition, % at 5 µM; in the data active = inhibition above about 45%;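 note: CRE beta-lactamase reporter cells expressing human S1P2 stimulated with S1P; 0% = agonist at EC80 alone and 100% = agonist plus reference antagonist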
S1P2 agonist: activates the human S1P2 receptor; S1P2-expressing cell line, agonist reporter read-out; activation, % at 4.5 µM; hit rate 0.46% among 97,000; AID 729; in the data active = activation above about 16%;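 note: 0% = vehicle low control and 100% = maximal reference agonist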
GALR2 ag: activates the human galanin receptor 2; activation, % (test concentration not listed); GALR2-expressing cells, agonist activation read-out; hit rate 0.48% among 140,000; O43603; in the data active = activation above about 5%, passing the limit was not always enough;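 note: 0% = vehicle buffer wells and 100% = reference agonist at full effect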
PostGolgi yeast: growth inhibition of a yeast mutant, post-Golgi transport screen | AID 739 | hit rate 0.9% among 98,000 | inhibition, % at 10 µM | post-Golgi transport phenotypic cell assay;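 note: yeast cells grown in 1536-well plates; yeast grown about 18 h at 30C before absorbance read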
Active calls of the source: *; . = no result given. Cut-off read from the data, not from the text of the source, unless noted: active = inhibition above about 30%; inactive = the rest.

SMILES	GALR2 antag	PostGolgi ctrl	S1P2 antag	S1P2 agonist	GALR2 ag	PostGolgi yeast
O=C(O)CCCNC(=O)c1cccc(C(=O)NCCCC(=O)O)n1	3	.	.	.	-1	.
CCS(=O)(=O)N1CCN(C(=O)c2cc(OC)cc(OC)c2)CC1	8	31*	2	-11	0	2
OC(c1ccccc1)(c1ccc(F)cc1)C(c1ccccc1)N1CCOCC1 (configuration not stated)	6	31*	9	-3	-1	7
Cc1cc(NC(=O)CSc2c(C)[nH]c3ccccc23)no1	16	30*	.	.	-1	-17
CCCCCCNc1c([N+](=O)[O-])cc(C)cc1[N+](=O)[O-]	-7	.	-17	-1	0	.
Cc1ccc(Nc2nc3ccccc3nc2-n2nc(C)cc2C)cc1	-4	-3	10	20*	2	-2
CCCCOCCCNC(=O)/C=C/c1ccccc1Cl	-5	.	-2	-3	-3	.
S=C(c1ccc(Br)cc1)N1CCN(Cc2ccccc2)CC1	4	33*	1	-9	0	-3
COc1ccc(/C=N/Nc2c(Cl)cc(Cl)cc2Cl)cc1CN1CCOCC1	-3	.	.	.	0	.
O=C(CCCO)CCCCCCCCC[C@H]1N[C@H](CO)[C@@H](O)[C@@H]1O	-2	.	.	.	-1	.
O=C(Nc1ccon1)c1csc2c1CCCC2	6	32*	-1	-6	-2	17
Cc1ccc(N2C(=O)[C@@H]3C(C(=O)C(c4ccccc4)c4ccccc4)=NN[C@@H]3C2=O)cc1	-8	.	.	.	0	.
COC(=O)c1c(NC(NC(=O)C(C)(C)C)C(Cl)(Cl)Cl)sc2c1CCC2 (configuration not stated)	-5	51*	-12	-9	-4	-2
Cc1cc(NCCOCCO)n2ncc(-c3ccc(Cl)cc3)c2n1	-7	29	-42	18*	-1	-6
CC1=C(C(=O)OC(C)C)C(c2ccncc2)n2ncnc2N1 (configuration not stated)	-5	-6	-14	-5	-2	11
O=[N+]([O-])c1ccc(N2N=C(c3ccco3)CC2c2ccccc2)cc1 (configuration not stated)	10	31*	-5	-6	3	3
CCOC(=O)N1CCN(CC(O)c2ccc3cc[nH]c3c2)CC1 (configuration not stated)	-4	3	5	-4	-2	2
O=C1C=CC(=O)N1c1ccc(OC(F)F)cc1	-1	.	.	.	0	.
Cc1ccccc1-c1nnc2c3ccccc3c(C)nn12	7	.	-7	-3	-1	.
N#C/C(=C/c1ccc(N2CCOCC2)o1)c1nc2ccccc2[nH]1	12	.	-15	-7	-1	.
CCN(CC)C(=O)c1cnn(-c2ccccc2)c1NC(=O)c1cccs1	-6	.	-13	-5	-3	.
COc1ccc(NC(=O)c2c(Nc3ccccc3)sc(C(=O)c3ccc(F)cc3)c2N)cc1	-3	1	44	-5	-3	0
COc1ccc(CCCC(=O)N/N=C/c2cccc(OC)c2O)cc1C	20	.	.	.	-1	.
CCN(CC)S(=O)(=O)c1ccc(Oc2ccc(S(=O)(=O)N(CC)CC)cc2)cc1	6	-5	72*	-4	-1	-6
CC(C)c1ccc(OCc2nc(-c3ccccn3)no2)c(Br)c1	13	38*	-15	-11	-4	2
SMILES	GALR2 antag	PostGolgi ctrl	S1P2 antag	S1P2 agonist	GALR2 ag	PostGolgi yeast
Cc1ccc(-c2csc3nc(SCC(N)=O)n(Cc4ccccc4)c(=O)c23)cc1	-1	.	.	.	0	.
CCOC(=O)c1c(NC(=O)c2cnn3c2NC(c2cccc(OC)c2)CC3C(F)(F)F)sc2c1CCCC2 (configuration not stated)	-8	.	.	.	0	.
Cc1cc(/C=C(\C#N)C(=O)NC2CCCCCC2)c(C)[nH]1	-11	.	.	.	-1	.
O=C(NCCc1ccccn1)c1cc(-c2cccc3ccccc23)nc2ccccc12	9	.	.	.	1	.
CCOc1ccc(S(=O)(=O)N2CCN(C(=O)c3cc4c(s3)CCCC4)CC2)cc1	4	.	.	.	-1	.
NC(=O)c1c(NC(=O)CN2C(=O)CCC2=O)sc2c1CCCCC2	3	-9	6	-6	-1	32*
Cn1c(SCc2nnc(-c3ccccc3Br)o2)nc2sc3c(c2c1=O)CCC3	-3	45*	.	.	0	-9
CCOC(=O)CC(=O)CSc1nc2nc(C)cc(C)n2n1	-6	30*	4	-2	0	-2
COc1cc2c(cc1NS(=O)(=O)N1CCCC1)oc1ccccc12	7	49*	-2	-7	-3	21
Fc1ccc(NC(=S)Nc2ccc(F)c(Cl)c2)cc1Cl	5	65*	-18	1	-1	72*
CCOC(=O)COc1ccccc1C1Nc2ccccc2C(=O)N1c1cccc(Cl)c1 (configuration not stated)	0	13	-18	-9	0	44*
O=C(Cn1cnc2c(oc3ccccc32)c1=O)N1CCCc2ccccc21	-15	8	-1	-4	-1	7
O=C(CSc1ccc(Cl)cc1)N1CCC(c2nc3ccccc3s2)CC1	0	41*	-8	-7	-1	3
COc1ccc(S(=O)(=O)NCCN2CCOCC2)c2ccccc12	7	11	23	-7	0	22
Cc1ccc(/C=N/n2cnc3sc(-c4ccccc4)cc3c2=O)o1	-5	2	-19	-3	0	65*
CCOCC(=O)Nc1nc2c(s1)C(=O)CC(C)(C)C2	-9	-4	-11	-4	0	-2
Cc1onc(-c2ccccc2Cl)c1C(=O)Nc1cccc2cccnc12	-17	33*	1	1	1	0
O=c1[nH]c2ccccc2n1CCC1CCCCC1	5	49*	-7	-4	-2	1
CNC(=O)c1sccc1-n1cccc1	-4	2	4	-1	-1	-1
COc1ccc2cc(S(=O)(=O)NCCCN3CCOCC3)ccc2c1	5	-14	-3	57*	-2	-7
COc1ccc(C)cc1NS(=O)(=O)c1cc(C)ccc1C	-12	23	-7	-1	1	-2
Cc1cc(C)n2[nH]c(=O)c(N=Nc3cccc(Cl)c3)c2n1	2	39*	1	1	-1	-6
O=C(NNC(=S)Nc1ccc(OC(F)F)cc1)c1cc2c(s1)CCCC2	1	.	.	.	-1	.
CCOc1ccc2c3c(c(=O)oc2c1OCC)CCCC3	7	15	-26	-7	1	-6
Cn1c(=O)c(Cc2ccccc2)c(O)c2ccccc21	1	49*	7	-5	-1	2
